Compound activity deposited in PubChem by National Center for Advancing Translational Sciences (NCATS).
A selection: hits, their analogues and other compounds. The true share with any hit is near 19%.
Cycloheximide cs: counter-screen hit for Shiga toxin inhibitors, cycloheximide | cell reporter, cycloheximide protein synthesis inhibition counterscreen | max response, % | 300,000 compounds, 12% hits; in the data active = max response mostly above about 13%, no sharp cut-off; inactive = mostly below about 14%; note: read at 38.3 µM for the half of the compounds with a filed dose
SARS PLpro yeast: inhibitors of SARS-CoV papain-like protease in yeast; S. cerevisiae expressing SARS-CoV PLpro, growth rescue; Potency, µM (titrated, usually from 32.9 µM), usual class: activators; 330,000 compounds, 0.19% hits; AID 485353; calls by dose curve; note: nearly all actives have a fitted effect of over 55% in size
AMA1-RON2 inh: inhibitors of Plasmodium falciparum AMA1-RON2 interaction. 360,000 compounds, 0.2% hits. Potency, µM (titrated, usually from 58.2 µM), actives largely listed as inhibitors. AlphaScreen AMA1-biotinylated RON2 peptide binding; note: nearly all actives have a fitted effect of over 45% in size
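AMA1 (3D7) with his tag at 25 nM final met compounds first, then biotinylated RON2 peptide at 25 nM; detection used donor plus acceptor beads, 10 µg/mL apiece, read by AlphaScreen after 30 min at room temperature.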
Pf growth 48h: P. falciparum growth inhibition at 48 hours (one generation) | Potency, µM (highest dose often 28.7 µM), usual class: inhibitors | 310,000 compounds, 5.9% hits | AID 504832 | P. falciparum luciferase growth in erythrocytes, 48 h
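Luciferase-expressing P. falciparum in infected erythrocytes (2% hematocrit, 0.1% parasitemia final) in RPMI 1640/0.5% Albumax were exposed to compound for 48 hours at 37 C, 5% CO2; growth read as luminescence.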
Pf growth 96h: P. falciparum growth inhibition at 96 hour, primary screen for plastid delayed-death inhibitors; P. falciparum luciferase reporter growth, 96 h; Potency, µM (titrated, usually from 28.7 µM), most hits filed as inhibitors; 320,000 compounds, 6.9% hits; AID 504834
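Infected RBCs, 2% Hct / 0.05% parasitemia final; luciferase-reporter P. falciparum; cpd 96 h, 37 C, 5% CO2; luciferase detection reagent; luminescence.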
Shiga toxin inh: inhibitors of Shiga toxin in Vero cells | Vero cells, Shiga toxin protein synthesis inhibition reporter | inhibition, % at 38.7 µM | 290,000 compounds, 9.2% hits; in the data active = inhibition mostly above about 28%, no sharp cut-off; inactive = mostly below about 43%
Hits are given with their value; – = inactive; ? = inconclusive; · = not tested or not shown; [ ] = remark or other dose. Unless noted, calls come from the whole dose curve; as a rule, active = well fitted curve in the direction sought with a large enough effect; inconclusive = small, poorly fitted or top-dose-only effect, or another doubt; inactive = no such curve, though single readings can be large; an effect the other way counts as inactive or inconclusive.

SMILES	Cycloheximide cs	SARS PLpro yeast	AMA1-RON2 inh	Pf growth 48h	Pf growth 96h	Shiga toxin inh
O=C(Nc1cc(C(F)(F)F)ccc1Cl)C(NCc1ccccc1)c1ccccc1 (centres undefined)	–	–	–	10.4µM	9.28µM	–
O=C(O)c1ccccc1OCC1CCCO1 (centres undefined)	–	–	–	–	–	–
O=C(N/N=C1\CCCc2c1[nH]c1ccc([N+](=O)[O-])cc21)c1ccncc1	–	–	·	–	–	–
CC1=C(C)SC(=C(C#N)c2nnc(N3CCOCC3)n2-c2ccccc2)S1	–	–	–	?	9.3µM	–
COc1ccc(-c2cc(C(=O)NC3CCCC3)no2)cc1	18	–	–	–	–	93
CCOc1cc(NCc2ccccc2)c2ncn(C(C)C)c2c1	·	·	25µM	·	·	·
Cc1ccc(NC(=O)COc2cccc(-n3cnnn3)c2)cc1[N+](=O)[O-]	–	–	–	?	–	–
Cc1cc(C(=O)CSc2nc3ccccc3n2CCC#N)c(C)n1Cc1cccs1	46.0	–	–	?	–	55.2
Cc1ccc(Cl)c(OCC(=O)NCc2ccco2)c1	24	–	–	–	·	–
NC(=O)CC(NC(=O)Cc1ccc(Cl)cc1)c1ccc(NCCOc2ccccc2)c([N+](=O)[O-])c1 (centres undefined)	–	–	–	?	?	–
Fc1ccc(CSc2nnc3ccccn23)c(Cl)c1	44	–	–	–	–	96
COc1ccc(-c2csc(NC(=O)C3CCCO3)n2)cc1 (centres undefined)	43	–	–	–	–	82
O=C(CN1CCCCC1)Nc1nnc(-c2ccccc2)s1	20	–	–	–	–	72
O=C(CSc1nc2ncccc2[nH]1)NCc1ccco1	–	–	–	–	?	–
C/C(=N/NC(=O)c1ccc(Br)o1)c1ccncc1	74	–	–	–	–	60
COc1ccc(CNCc2cccc(Oc3ccccc3)c2)cc1	–	–	–	–	3.7µM	–
Cc1ccc2cc(C(c3nnnn3Cc3ccccc3)N3CCc4ccccc43)c(=O)[nH]c2c1 (centres undefined)	–	–	–	·	6.57µM	–
Cc1sc(NC(=O)c2ccco2)c(C(Nc2ccccn2)c2ccccc2)c1C (centres undefined)	13	–	–	?	?	–
c1ccc(OCCn2c(-c3ccco3)nc3ccccc32)cc1	20	–	–	?	–	70
Cc1cc(NS(=O)(=O)c2ccc(NC(=O)/C=C/c3c(F)cccc3Cl)cc2)no1	–	–	–	–	?	–
Cc1onc(-c2ccccc2Cl)c1C(=O)OCC(=O)N1CCCc2ccccc21	–	–	–	9.3µM	?	–
Nc1c(-c2cccc(Cl)c2)cnc2c(-c3ccccc3)cnn12	45	–	–	–	–	64
Brc1ccc(-c2noc(CCc3ccccc3)n2)o1	17.0	–	–	·	?	84.0
CN(C)CCCNC(=O)c1cc(Br)ccc1Cl	–	–	–	·	9.28µM	–
COC(=O)c1sc2nc(SCc3ccccc3C)n(N)c(=O)c2c1C	–	–	–	–	?	–
SMILES	Cycloheximide cs	SARS PLpro yeast	AMA1-RON2 inh	Pf growth 48h	Pf growth 96h	Shiga toxin inh
Cc1ccc(C(=O)NC(=S)N2CCN(C)CC2)cc1	21	–	–	–	·	88
O=C(NCc1cccnc1)c1ccc(Br)o1	·	–	–	–	–	·
Cc1cccc(OCCSc2nnc(-c3ccoc3C)n2C)c1	–	–	–	–	11.7µM	–
C[C@@]12C(=O)N(Cc3ccccc3)CC(=O)N1[C@H]1c3ccccc3OC[C@@H]1[C@@H]2c1ccccc1	·	–	–	?	?	·
Cc1ccc(N2C(=O)C3CCCN3C2=S)c(C)c1 (centres undefined)	·	–	–	?	?	·
COCCN(C(=O)C1CC(=O)N(Cc2ccccc2)C1)c1nc(-c2ccc([N+](=O)[O-])cc2)cs1 (centres undefined)	·	–	–	13.1µM	?	·
O=C1Nc2ccccc2-c2nnnn2C1N1CCCCC1 (centres undefined)	·	·	–	·	·	·
COc1cccc(C=NNc2ccc([N+](=O)[O-])cn2)c1OC	·	·	–	·	·	·
COc1ccc(-n2c(C)cc(C(=O)CSc3nnc(-c4ccoc4C)n3C)c2C)cc1	–	–	–	9.3µM	·	–
O=C(Oc1ccc([N+](=O)[O-])cc1)c1cncc(Br)c1	–	–	–	–	–	–
CC(=O)c1ccccc1OCC(=O)Nc1cccc(S(=O)(=O)N2CCCC2)c1	·	–	–	?	?	·
CCCC1=C(C(=O)OCC)C(c2sccc2C)n2ncnc2N1 (centres undefined)	–	–	–	?	?	–
COc1ccc(C(=O)NNC(=O)c2cc(C)nc3ccccc23)cc1	·	–	–	–	?	·
Cc1ccc(NC(=O)c2sc(Cl)nc2C)c(C)c1	–	–	–	–	–	–
CCc1ccc(N2C(=O)NC(=O)/C(=C/c3ccsc3)C2=O)cc1	–	–	·	–	?	–
COc1cc(C)ccc1OCCCOc1c(Cl)cccc1Cl	18.1	–	–	–	0.131µM	–
CNc1cncc(-c2ccoc2)n1	·	·	–	·	·	·
O=C(CSc1ncc(-c2ccccc2)[nH]1)Nc1ccccc1F	40	–	–	–	–	72
O=C(CO/N=C\c1ccccc1)Nc1ccccc1C(=O)N1CCOCC1	–	–	–	–	–	–
CCN(CC)C(=O)[C@H]1C[C@H](CC(=O)NCCCn2ccnc2)C(=O)N2CCc3c([nH]c4cc(CCC(=O)N(C)C)ccc34)[C@]12C	·	–	–	·	·	·
Cn1cccc1/C=N/NC(=O)Cc1cccs1	–	–	–	–	–	49
Cc1onc(-c2ccccc2Cl)c1C(=O)Nc1ccccc1	–	–	–	–	–	–
CCN1CCN(C(=O)c2ccc3c(c2)N(Cc2ccc(F)cc2)C(=O)c2ccccc2S3=O)CC1 (centres undefined)	–	–	–	–	–	–
S=C(Nc1ccc2nsnc2c1)N1CCCCC1	11.3	–	–	–	–	42.0
CON(C)c1nc(NCC(C)C)nc(OCC#N)n1	–	–	–	–	–	–
SMILES	Cycloheximide cs	SARS PLpro yeast	AMA1-RON2 inh	Pf growth 48h	Pf growth 96h	Shiga toxin inh
COCC1CCCN(C(=O)c2ccc3nc(Cc4cccc(Cl)c4)oc3c2)C1 (centres undefined)	42	–	–	–	–	89
CC1CC(C)CN(C(=O)Cn2cc(C=O)c3ccccc32)C1 (centres undefined)	–	–	–	–	–	–
Cc1ccc(C)c(NC(=O)Cn2cnc3c(oc4ccccc43)c2=O)c1	–	–	–	10µM	?	–
O=C(Oc1ccccc1C(=S)N1CCOCC1)c1ccc([N+](=O)[O-])cc1[N+](=O)[O-]	–	–	–	–	–	–
Cn1c(SCc2ccc(F)cc2)nnc1-c1cccs1	46	–	–	–	–	–
O=C(NCC1(O)CCCCC1)C1CCC(=O)N(Cc2ccccc2F)C1 (centres undefined)	–	–	–	–	?	–
CCOC(=O)c1ccc(NC(=O)c2ccc(NC(=O)c3ccccc3)cc2)cc1	–	–	–	·	–	–
COCC(=O)N(Cc1cc2cc(C)ccc2[nH]c1=O)c1ccccc1	12	–	–	–	?	–
